RGS4-Gao reg – human RGS4-Galphao interaction regulation; P09471; Multiplexed bead flow cytometry, RGS4-Galphao binding; actives lie on both sides; binding response (% of control), % at 10 µM; hit rate 0.33% among 220,000; AID 1415; in the data active = binding response below about 49% or above about 150%; inactive = in between;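 also: fluorescent Galphao activated with aluminum fluoride binding bead-coupled RGS4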
Target sequence (P09471 whole entry, looked up): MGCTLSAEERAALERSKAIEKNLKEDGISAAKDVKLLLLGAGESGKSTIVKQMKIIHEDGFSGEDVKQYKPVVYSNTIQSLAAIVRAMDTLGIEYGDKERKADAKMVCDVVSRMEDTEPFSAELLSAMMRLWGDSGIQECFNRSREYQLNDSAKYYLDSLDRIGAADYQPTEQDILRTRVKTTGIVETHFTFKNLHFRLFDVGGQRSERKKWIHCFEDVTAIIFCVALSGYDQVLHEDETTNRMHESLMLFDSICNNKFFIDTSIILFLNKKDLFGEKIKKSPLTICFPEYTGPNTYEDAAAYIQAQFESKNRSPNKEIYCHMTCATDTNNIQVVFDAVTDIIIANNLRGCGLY
RGS8-Gao reg – regulators of human RGS8-Galphao interaction; response (percent of control binding), % at 10 µM; multiplexed bead flow cytometry, RGS8-Galphao binding; actives lie on both sides; AID 1423; hit rate 0.34% among 220,000; in the data active = response below about 60% or above about 140%; inactive = in between;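 also: Galphao activated as the GDP aluminium fluoride complex binding bead-coupled RGS8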
GSH bead fluor – GSH bead compound fluorescence profile | hit rate 0.25% among 190,000 | fluorescence (KMESF) at 10 µM | AID 1776 | GSH beads flow cytometry, compound fluorescence 488/530 nm; stronger effect = higher value; in the data active = fluorescence above about 89;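 also: glutathione beads carrying GST-tagged Bcl family fusion proteins plus one bare bead set; values are compound well signal with DMSO vehicle wells as background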
RGS16-Gao – modulates binding between human RGS16 and Galphao; hit rate 0.38% among 220,000; bead-based flow cytometry RGS16-Galphao binding, fluorescence; actives lie on both sides; binding response (% of control), % at 10 µM; O15492+P09471;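 also: Galphao activated by GDP with aluminum fluoride before binding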
Target sequence (O15492 whole entry, looked up): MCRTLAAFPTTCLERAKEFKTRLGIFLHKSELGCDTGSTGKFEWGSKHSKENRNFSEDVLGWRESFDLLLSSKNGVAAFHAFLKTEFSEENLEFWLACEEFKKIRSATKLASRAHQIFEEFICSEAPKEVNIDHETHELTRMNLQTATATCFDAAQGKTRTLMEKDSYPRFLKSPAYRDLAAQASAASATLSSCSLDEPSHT
Target sequence (P09471 whole entry, looked up): as the sequence (P09471 whole entry, looked up) above
Avidin bead fluor – avidin bead compound fluorescence profile | Avidin beads, compound fluorescence 488/530 nm, flow cytometry; stronger effect = higher value | fluorescence (KMESF) at 10 µM | hit rate 0.38% among 220,000 | AID 1775; in the data active = fluorescence above about 47
RGS7-Gao – regulators of human RGS7-Galphao interaction; hit rate 0.35% among 220,000; binding response (% of control), % at 10 µM; Multiplexed bead flow cytometry, RGS7-Galphao binding; actives lie on both sides; AID 1439; P09471; in the data active = binding response below about 49% or above about 150%; inconclusive = no clear call, values can overlap the other calls; inactive = in between;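 also: fluorescent Galphao held in activated GDP-AlF4 state binding bead-coupled RGS7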
RGS4-Gao HTS – RGS4-Galphao interaction regulator (human). RGS4–Galpha-o binding response, % at 10 µM. hit rate 99% among 1,600. AID 1504. shares compounds with RGS16-Gao. multiplexed bead flow cytometry, RGS–Galpha-o binding;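 also: fluorescently labeled Galpha-o bound to GDP with aluminium fluoride binding biotinylated RGS beads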
Biotin-avidin – biotin-avidin bead binding disruption counter-screen | shares compounds with RGS16-Gao | streptavidin beads, fluorescein-biotin binding, flow cytometry | inhibition, % at 10 µM | 1,700 tested, under 10 active | AID 1783;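 active = inhibition above 50%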;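 also: median green fluorescence of gated singlet beads compared with DMSO control wells; 0% = DMSO wells and 100% = complete loss of bead fluorescence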
RGS8-Gao confirm – RGS8-Galphao interaction regulation, single point confirmation. binding response (% of control), % at 10 µM. bead-based flow cytometry RGS8-Galphao binding, fluorescence; actives lie on both sides. hit rate 3% among 1,700. shares compounds with RGS16-Gao; in the data active = binding response below about 72% or above about 130%; inactive = in between;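 also: Galphao activated as GDP AlF4 complex before binding bead RGS8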
RGS7-Gao single – confirmation of regulators of human RGS7-Galphao interaction. response (percent of control binding), % at 10 µM. bead-based flow cytometry RGS7-Galphao binding; actives lie on both sides. AID 1837. shares compounds with RGS16-Gao. hit rate 7.8% among 1,700; in the data active = response below about 75% or above about 130%; inactive = in between;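 also: fluorescent Galphao activated with GDP and aluminum fluoride binding bead-coupled RGS7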
RGS16-Gao single – confirmation of regulators of human RGS16-Galphao interaction | shares compounds with RGS16-Gao | bead-based flow cytometry, RGS16-Galphao binding; actives lie on both sides | response (% of control binding), % at 10 µM | hit rate 4% among 1,700; in the data active = response below about 74% or above about 130%; inactive = in between;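 also: Galphao activated as the GDP aluminium fluoride complex binding bead-coupled RGS16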
RGS4-Gao single – RGS4-Galphao interaction regulation, single point confirmation; shares compounds with RGS16-Gao; RGS4-Galphao binding, multiplexed bead flow cytometry; actives lie on both sides; binding response (% of control), % at 10 µM; hit rate 4% among 1,700; in the data active = binding response below about 74% or above about 130%; inactive = in between
RGS19-Gao conf – RGS19-Galphao interaction regulation, single point confirmation; shares compounds with RGS16-Gao; bead-based flow cytometry RGS19-Galphao binding; actives lie on both sides; response (percent of control binding), % at 10 µM; hit rate 5% among 1,700; AID 1841; in the data active = response below about 50% or above about 160%; inactive = in between;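 also: 100% = no compound control and 0% = blank background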
Numbers without * were called inactive; ? = inconclusive; nt = no result given; [ ] = another dose, or the depositor's remark. This is a sample that favours compounds with a hit; in the whole collection about 1.2% have one here. Unless noted, no rule for the calls is given here.

SMILES	RGS4-Gao reg	RGS8-Gao reg	GSH bead fluor	RGS16-Gao	Avidin bead fluor	RGS7-Gao	Biotin-avidin	RGS8-Gao confirm	RGS7-Gao single	RGS16-Gao single	RGS4-Gao single	RGS19-Gao conf	others
COc1ccc(N/C(=N/c2nc(C)cc(C)n2)NC(=O)c2ccccc2)cc1	102.4	101.2	nt	98.5	nt	?	nt	nt	nt	nt	nt	nt
Cc1ccc(CN2CCN(C(=O)C3CCCO3)CC2)cc1 (stereo not drawn)	99.6	100.7	50	108.1	6	101.2	nt	nt	nt	nt	nt	nt
Cc1c(NC(=O)c2cccs2)cccc1C(=O)O	92.0	100.6	28	89.0	18	89.9	nt	nt	nt	nt	nt	nt
COc1ccc(-n2c(SCC(=O)Nc3cc(C)on3)nc3c(c2=O)SCC3)cc1	121.9	165.7*[activator]	26	355.3	5	117.2	0.5	98.9	91.5	97.5	99.4	100.0	RGS4-Gao HTS=121.9*
Cc1ccc(S(=O)(=O)Nc2c(C)nn(C)c2C)cc1	65.9	75.4	19	-94.8*	9	83.7	1.6	102.3	92.6	104.8	99.0	110.4	RGS4-Gao HTS=65.9*
Cc1c(Br)c([N+](=O)[O-])nn1CC(=O)N1CCc2ccccc2C1	97.4	74.7	6	24.3*	1	98.6	-1.4	102.0	96.9	97.2	100.3	90.2	RGS4-Gao HTS=97.4*
Cc1ccc(S(=O)(=O)Nc2ccccc2/C=N/c2nc3ccccc3n2C)cc1	100.2	102.3	9	102.0	5	nt	0.4	98.3	99.6	98.6	95.1	104.9
CN1CCN(CCP(=O)(c2ccccc2)c2ccccc2)CC1	nt	nt	16	nt	nt	nt	0.2	98.7	96.9	97.8	98.6	96.9
NC(=O)C1CCN(C(=O)Nc2csc3ccccc23)CC1	93.0	74.7	nt	97.8	5	?	1.2	99.9	101.2	100.7	102.7	114.7
Cc1nn(-c2ccccc2)c(C)c1/C=N/NC(=O)CSc1nnc(SCc2ccc(Cl)cc2)s1	108.1	101.4	11	104.5	68*	156.9*[activator]	0.4	96.8	91.8	85.2	92.5	58.1	RGS4-Gao HTS=108.1*
C=CCNC(=S)NCc1cccnc1	111.7	127.5	5	276.2*[activator]	14	112.4	1.1	101.9	101.8	104.1	103.8	91.2	RGS4-Gao HTS=111.7*
Cc1cccc2cc(COC(=O)c3ccccn3)c(=O)[nH]c12	69.3	74.0	8	-25.0*	8	71.5	-1.2	98.3	99.1	99.7	96.7	106.5	RGS4-Gao HTS=69.3*
O=C1c2ccccc2C(=O)N1CCc1c[nH]c2ccc(O)cc12	99.2	99.1	53	99.8	9	96.0	nt	nt	nt	nt	nt	nt
COc1cc(NC(=O)CN2C(=O)NC(c3ccccc3)(c3ccccc3)C2=O)c(C)cc1[N+](=O)[O-]	101.2	101.5	9	106.9	11	99.0	nt	nt	nt	nt	nt	nt
COc1ccccc1/C=C/C=N/NC(=O)c1cc(-c2ccc(C)o2)[nH]n1	96.8	98.3	nt	94.3	7	?	nt	nt	nt	nt	nt	nt
CSCCC1COC(c2cccs2)=N1 (stereo not drawn)	104.0	105.6	13	99.8	7	89.1	nt	nt	nt	nt	nt	nt
C#CCn1c(=NC(=O)c2cc(-c3cccs3)nc3ccccc23)sc2cc(S(N)(=O)=O)ccc21	79.7	47.3*	5	84.0	0	34.1*	-0.6	96.5	91.4	97.7	94.3	89.8	RGS4-Gao HTS=79.7*
COc1ccc(Br)cc1S(=O)(=O)n1ccnc1C	106.3	106.5	35	105.7	13	103.0	nt	nt	nt	nt	nt	nt
NC(=S)c1cc2cc(Cl)ccc2oc1=O	103.7	101.4	nt	106.4	7	?	nt	nt	nt	nt	nt	nt
COC(=O)c1cccc(NC(=O)c2nn(C(C)C)c(=O)c3ccccc23)c1	103.7	98.8	11	99.3	8	98.7	nt	nt	nt	nt	nt	nt
NC(=O)NC(=O)COC(=O)c1cccc(S(=O)(=O)N2CCCCCC2)c1	97.9	96.3	nt	95.3	13	?	nt	nt	nt	nt	nt	nt
COc1cc(/C=N/NC(=O)c2ccc(-n3cccc3)cc2)ccc1O	15.8*	14.2*	11	-85.9	-1	16.0*	-1.1	97.2	100.0	96.3	96.9	85.9
CNC(=O)Nc1cc(NC(=O)NC)cc(C(F)(F)F)c1	104.6	103.5	nt	115.3	7	?	nt	nt	nt	nt	nt	nt
Clc1ccc(-c2nc(-c3cc4cc(Cl)ccc4o3)cs2)cc1	97.0	105.6	nt	104.0	11	?	nt	nt	nt	nt	nt	nt
COc1cc(OC)cc(-c2n[nH]c(=S)n2-c2ccc3c(c2)OCO3)c1	101.4	81.1	15	20.6*	1	103.5	2.6	97.0	105.2	96.7	104.5	88.3	RGS4-Gao HTS=101.4*
SMILES	RGS4-Gao reg	RGS8-Gao reg	GSH bead fluor	RGS16-Gao	Avidin bead fluor	RGS7-Gao	Biotin-avidin	RGS8-Gao confirm	RGS7-Gao single	RGS16-Gao single	RGS4-Gao single	RGS19-Gao conf	others
NS(=O)(=O)c1cc(C(=O)OCC(=O)NC2CC2)ccc1Cl	110.0	107.8	38	110.4	15	106.2	nt	nt	nt	nt	nt	nt
Cc1ccc(Sc2c(O)c3ccccc3n(C)c2=O)cc1	98.6	67.5	12	14.2*	1	91.0	0.5	103.3	106.9	104.6	109.0	96.5	RGS4-Gao HTS=98.6*
O=C(Cc1noc2ccccc12)Nc1ccc2ccccc2c1	90.9	70.4	22	24.7*	4	89.5	-0.1	94.0	87.9	88.7	91.0	99.4	RGS4-Gao HTS=90.9*
CCn1c(=O)c(C(=O)NCc2cccnc2)c(O)c2ccccc21	121.9	nt	40	nt	nt	nt	0.5	101.4	97.1	100.7	96.4	100.4
CCOc1ccc(-c2nnc(-c3ccc(OC)cc3)o2)cc1	23.9*	14.5*	10	11.5*	2	17.5*	0.3	99.5	91.9	95.0	94.0	94.4
Cc1cc(C)c2[nH]c(O)c(N=NC3=NC(=O)CS3)c2c1	283.0*[activator]	115.8	nt	269.6*[activator]	124*	?	0.4	100.2	94.7	99.7	96.6	120.0

Source: PubChem (NMMLSC)
